# Measured values reported in the supplement of paper PMC3334620.
# The full ranking holds about 33,000 sequences; the median of “E-score (-0.5 to 0.5)” is about -0.04, and the highest 2% start at about 0.36. Shown is part of a subset that was picked to be rich in the highest values.
# Target: T1, Hmlalpha2 (UniProt P0CY09)
# T1 sequence: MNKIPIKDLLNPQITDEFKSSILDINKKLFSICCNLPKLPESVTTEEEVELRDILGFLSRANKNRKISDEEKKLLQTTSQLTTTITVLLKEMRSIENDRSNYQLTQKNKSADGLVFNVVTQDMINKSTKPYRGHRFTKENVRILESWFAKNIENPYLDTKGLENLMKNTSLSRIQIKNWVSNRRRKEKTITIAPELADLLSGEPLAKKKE
# Test: PBM E-score (8-mer binding enrichment) (E-score (-0.5 to 0.5)); higher = stronger / more preferred TF binding
# Settings: protein concentration: 200 nM; construct: GST-full length
# Procedure: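 Universal 'all 10-mer' protein binding microarrays (Agilent AMADID 015681) probed with GST-tagged S. cerevisiae TFs (full-length or DBD) made by in vitro transcription/translation (PURExpress), about 100-200 nM. Bound TF was detected with fluorescent anti-GST. Each ungapped 8-mer (which stands for itself and its reverse complement) is scored by the PBM enrichment score (E-score), a modified Wilcoxon-Mann-Whitney statistic from -0.5 to +0.5, computed with the Universal PBM Analysis Suite. Scale: above 0.35 generally sequence-specific binding.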
row,Sequence,PBM E-score
1,GACATACA,0.315
2,TTGTCAAA,0.262
3,ATCTCCTG,-0.0358
4,CCACGCAC,-0.0131
5,ATATCGGA,-0.0245
6,AGTAGACG,0.0433
7,ACATAACG,0.368
8,ATGTACAG,0.289
9,CTGTGTAC,0.35
10,TGTTATAA,0.399
11,AAGAGCGA,-0.2
12,CATGTAGC,0.344
13,CTACACGC,0.428
14,CCCATGTA,0.447
15,CCGTTTAC,0.259
16,AACCCTAC,-0.0838
17,ATGTTTCC,0.0968
18,AAATTACA,0.424
19,CTTACATA,0.426
20,AAATGTAT,0.277
21,GCACGCAC,-0.213
22,AATGTACG,0.108
23,GGTTGTAA,0.342
24,AAGAGGCA,-0.184
25,CCTCTCCG,-0.305
26,ACAACACT,0.248

row,Sequence,PBM E-score
1,AGGTAATG,0.226
2,CCTGAATC,-0.0621
3,ACATGTGG,0.312
4,CTTACATC,0.283
5,CGATTACC,-0.0336
6,AATACAGA,0.204
7,AGTTGTAA,0.248
8,AAAGCGAC,0.0782
9,AGGTATTC,0.139
10,ATAATGTA,0.273
11,CCTCCCGC,-0.0916
12,ATACCTGG,-0.252
13,ATCATGGG,-0.0934
14,TAACGCCA,0.0809
15,CTCAGTAA,-0.0267
16,CCATTACC,-0.0103
17,AACTACAA,0.242
18,ATGATTAC,0.326
19,CAAGTAGG,-0.0322
20,GAACACGA,0.287
21,AACACAGC,0.379
22,GTCGACCA,-0.0364
23,CACACGTC,0.166
24,AAACGGTG,0.0442
25,CATGTCGG,0.265
26,CTCTGTAC,-0.00455

row,Sequence,PBM E-score
1,CGGAGAAG,-0.358
2,ATAGGCAC,-0.216
3,GACGTAAA,0.28
4,AGCGTTAA,0.0425
5,AACGCATG,0.248
6,ACATAGGG,0.251
7,ACAACACG,0.417
8,TAAGGCCA,0.0046
9,GAATACAC,0.451
10,CATCGACA,-0.0243
11,ATTAACTC,0.216
12,TAACAAGA,0.377
13,TATGTTAA,0.459
14,CAATACAC,0.431
15,CTCATGTC,0.295
16,CGCTATAA,-0.00727
17,GGCATGTA,0.439
18,GTTTAAAA,0.215
19,CTAATGTA,0.262
20,GAGGTCTA,-0.0189
21,ACCGCGAT,-0.0546
22,TATTTAAA,0.207
23,GGTGTTAA,0.361
24,GCCAATCC,-0.151
25,GTCACACA,0.15
26,ATATGTTA,0.384

row,Sequence,PBM E-score
1,GAACAAGA,0.139
2,CACAACAC,0.306
3,ACATGGTA,0.397
4,AATTCTTG,0.12
5,CAATGTAA,0.435
6,ACTTAGGA,-0.0292
7,TCATGAGA,0.0706
8,CAGCATCC,-0.176
9,CCAACATA,0.314
10,AGCACGAA,0.167
11,AGAGAGCA,-0.234
12,CTTCAATA,0.173
13,TAGCAGCA,-0.0647
14,GACATTTA,0.191
15,CCCCCTAC,-0.279
16,ATATGTTC,0.198
17,AATTAACC,0.104
18,CCACACAC,0.0345
19,AACAACAA,0.306
20,AACATAGG,0.38
21,TACATAGA,0.427
22,ATTTACGC,0.347
23,AGCATGCT,0.151
24,GACAGGCC,-0.143
25,AATCGTGT,0.406
26,GCGTACAC,0.247

row,Sequence,PBM E-score
1,GGACATAA,0.05
2,AAGGTCCG,-0.108
3,AGTCTAGG,-0.15
4,AGTAACTA,0.213
5,ACTGTGTA,0.443
6,GGATGTAA,0.397
7,ACACGTGG,0.293
8,ATAGACTG,-0.0652
9,CTGTTATC,-0.00298
10,GACTTACA,0.274
11,ATACTGGA,0.0598
12,TAACGGCA,-0.0141
13,TCACGTAA,0.393
14,CCCCTTCA,-0.233
15,ATGGGAAT,0.0681
16,ACAGTCTG,-0.159
17,ACGTCCCT,0.163
18,TGCGTTAA,0.397
19,TGTAGGAA,0.226
20,ATGTGTAC,0.372
21,ACACACCA,0.369
22,TAACCGCA,0.0481
23,ACTATGTC,0.165
24,TAGGAGAA,0.122
25,TCGTTAAA,0.126
26,CGACTGAC,-0.137

row,Sequence,PBM E-score
1,ACATTACA,0.449
2,ATTGTAAC,0.221
3,AGTACTAA,0.173
4,AGACATGG,0.21
5,CTAAGATC,-0.0578
6,CATTAACG,0.277
7,ACGCGTAT,0.357
8,AAGGCCAC,-0.186
9,ATGTCATG,0.388
10,CGCAATGA,0.0708
11,ACACAACG,0.377
12,CCATCACA,0.00393
13,ATAATACA,0.38
14,TGAAGCAA,0.0475
15,CAGACACG,0.0667
16,GACGGTGA,-0.192
17,CTGTACAA,0.288
18,ATAATTAC,0.357
19,ATATGCCC,-0.274
20,CACATAAA,0.259
21,TACATCTA,0.263
22,TGACCAAA,-0.0837
23,TCATTACA,0.439
24,GTGATCAC,-0.229
25,ATGCTAAG,0.027
26,AGTAGTCA,-0.00856

row,Sequence,PBM E-score
1,ATCTGCCA,-0.149
2,TCTGTTAA,0.331
3,ATGTTTAC,0.433
4,TCTAAACA,0.228
5,CCCGGTTC,-0.22
6,ACTTTGCC,-0.0921
7,TGTTACAA,0.31
8,TCATGTAA,0.482
9,GTTAACTA,0.362
10,CTGCCATC,-0.239
11,CGTACACG,0.354
12,ACGTACAG,0.0878
13,CTATTAGA,-0.0387
14,TAATTATA,0.245
15,CGGGAGCC,-0.33
16,AATGTTAG,0.185
17,ACTGCTCA,0.0532
18,CGGGAAGC,-0.026
19,ATGTAAGG,0.313
20,AAAGAATC,-0.124
21,CACATGTA,0.416
22,AACGCGTG,0.336
23,GCGTTATA,0.218
24,CAGCCGTC,-0.132
25,AGGTACAA,0.21
26,CGTAAAAA,0.345

row,Sequence,PBM E-score
1,GAGCTACC,-0.059
2,CAATGTAG,0.172
3,ACACGCTC,0.399
4,ATTCCCAC,-0.125
5,GAACACAA,0.319
6,AAATCCGC,-0.125
7,CCCGATAC,-0.0785
8,AACAGGTG,0.184
9,ACGCGATA,0.324
10,CGAGTGGA,-0.137
11,GCCGTGTA,0.432
12,ATTCACAA,0.232
13,AGAGTGTA,0.0904
14,CACGGTGA,0.155
15,AAATGTAG,0.113
16,TGCTCTAA,-0.134
17,CAGGAGCC,-0.225
18,ATTTTTAC,0.368
19,CGATGATA,0.0847
20,ACCTAGCC,-0.205
21,TAACATGA,0.462
22,TACACGGA,0.447
23,CCACTAGC,-0.111
24,GGGTTCGA,-0.248
25,AACATGCC,0.388
26,CCACACAA,-0.0216

row,Sequence,PBM E-score
1,CCGGTGCA,-0.247
2,CTTGTAAC,0.36
3,CGACTTTA,0.134
4,CAAGGTCA,-0.102
5,AGGAAAGC,-0.203
6,AAGCGTCT,-0.232
7,TCGCTTAA,0.0673
8,AACTGCGT,0.257
9,AAACATGA,0.388
10,GGTCCGGA,-0.0474
11,AAAAAGGA,-0.00436
12,ATGTTTTA,0.422
13,AAATACAG,0.172
14,CCAAAAGG,-0.136
15,AAATTTAT,0.201
16,CTACACCA,0.165
17,TCTACAGA,0.133
18,TTATCGAA,0.0652
19,ATCTTTCA,0.0227
